Compound activity as filed in PubChem BioAssay.
ssDAF12 agonist – activators of S. stercoralis DAF-12 nuclear receptor. HEK293 ssDAF-12/GRIP1 lit1-tk-luc reporter, luminescence; % of 3 µM dafachronic acid response. activation, % at 6.8 µM. actives 1% (n = 370,000);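 active = activation above the mean over all tested compounds plus 3 SD, cut at about 0.9% in these data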
hgDAF12 agonist – agonists of H. glycines DAF-12 nuclear receptor; HEK293 GAL4-hgDAF12 UAS-luciferase reporter, agonist luminescence; normalized to butyrate control; activation, % at 6.8 µM; actives 1.8% (n = 370,000); AID 687014;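 active = activation above a cutoff set at the mean of all screened compounds plus 3 SD, cut at about 10% in these data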
DAX1 inh-1 – NR0B1 (DAX1) inhibition. actives 0.99% (n = 340,000). P51843. HEK293 Gal4-DAX1 luciferase reporter, luminescence. inhibition, % at 6.75 µM;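 active = inhibition above the mean over all tested compounds plus 3 SD, cut at about 4.2% in these data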;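 also: inhibition shows as a rise in luminescence from relieved DAX1 repression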
Target sequence (P51843 207-470 limits assumed): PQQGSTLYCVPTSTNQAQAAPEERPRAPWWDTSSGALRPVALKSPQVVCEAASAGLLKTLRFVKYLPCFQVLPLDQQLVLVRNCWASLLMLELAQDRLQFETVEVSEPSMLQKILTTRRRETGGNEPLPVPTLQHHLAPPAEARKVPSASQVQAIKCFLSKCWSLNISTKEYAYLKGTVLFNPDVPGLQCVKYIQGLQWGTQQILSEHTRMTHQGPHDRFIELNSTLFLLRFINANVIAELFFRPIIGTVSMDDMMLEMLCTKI
DAX1 inh-2 – DAX1 (NR0B1) inhibition, primary screen. HEK293T StAR-luciferase reporter, SF-1/DAX-1 repression relief. inhibition, % at 6.8 µM. actives 1.1% (n = 370,000). AID 652010;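 active = inhibition above the mean over all tested compounds plus 3 SD, cut at about 3.6% in these data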;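 also: higher inhibition means more luminescence from relief of DAX-1 repression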
PolyA inhibitor – yeast polyadenylation inhibition. AID 1875. actives 0.02% (n = 300,000). S. cerevisiae SKY197-pL101 polyadenylation reporter, beta-gal luminescence; efflux-impaired pdr1/pdr3 knockout yeast; score 100 = 6 SD above DMSO. activity score, % at 12 µM;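 active = lowest replicate activity score at least 50, where 100 means six control SD above control mean; inconclusive = lowest score under 50 but half or more replicates reach 50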;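 also: yeast exposed to compound for 9 h at 30 °C; higher score means more reporter readthrough which indicates perturbed polyadenylation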
hcDAF12 agonist – H. contortus DAF-12 activation, primary screen; actives 1.4% (n = 370,000); activation, % at 6.8 µM; HEK293 hcDAF-12 lit1-tk-luc reporter, luminescence; 0% DMSO, 100% Δ7-dafachronic acid;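 active = activation above the mean of all tested compounds plus 3 SD, cut at about 5.5% in these data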
DAX1 inh confirm – NR0B1 (human) inhibition, confirmation; inhibition, % at 6.8 µM; HEK293T StAR-promoter luciferase reporter, SF-1/DAX-1 repression; shares compounds with DAX1 inh-2; actives 87% (n = 2,400);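 active = inhibition above the average of every tested compound plus 3 SD, cut at about 3.8% in these data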;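 also: active compounds raise luminescence by relieving repression of the StAR reporter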
SF1 AF2mut Luc – nonselective inhibitor or artifact in SF-1 mutant DAX1 counter-screen. shares compounds with DAX1 inh-2. HEK293 StAR-luciferase, SF-1 AF2 mutant, luminescence. inhibition, % at 6.8 µM. actives 78% (n = 2,400);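 active = inhibition above the mean of all tested compounds plus 3 SD, cut at about 3% in these data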
LXRb hcDAF ctr – counter-screen for hcDAF-12 agonists: agonists of human LXR-beta. shares compounds with hcDAF12 agonist. HEK293 Gal4-LXR tk-luc reporter, luminescence, 24 h; normalized: DMSO 0%, positive control 100%. activation, % at 6.8 µM. 3,400 tested, under 10 active;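 active = mean percent activation of the reporter above a cutoff set as the average over tested compounds plus their standard deviation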
Target sequence (P55055 whole entry, looked up, the tested form may be a part): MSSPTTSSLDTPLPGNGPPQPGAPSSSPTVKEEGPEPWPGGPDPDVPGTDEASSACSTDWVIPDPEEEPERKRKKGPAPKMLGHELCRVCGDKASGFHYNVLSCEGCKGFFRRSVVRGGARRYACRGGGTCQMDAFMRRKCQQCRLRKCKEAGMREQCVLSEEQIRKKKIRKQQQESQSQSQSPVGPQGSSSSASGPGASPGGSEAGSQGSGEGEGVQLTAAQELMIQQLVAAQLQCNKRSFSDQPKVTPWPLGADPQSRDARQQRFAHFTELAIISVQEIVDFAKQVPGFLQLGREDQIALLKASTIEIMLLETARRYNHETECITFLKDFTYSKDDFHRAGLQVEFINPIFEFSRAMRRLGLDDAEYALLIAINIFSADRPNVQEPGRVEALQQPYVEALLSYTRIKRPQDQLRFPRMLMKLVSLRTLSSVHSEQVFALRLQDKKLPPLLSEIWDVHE
hcDAF12 conf – hcDAF-12 agonism, confirmation assay; shares compounds with hcDAF12 agonist; HEK293 hcDAF-12 lit1-tk-luc reporter, luminescence; % of Δ7-dafachronic acid response; activation, % at 6.8 µM; actives 61% (n = 3,400); AID 743032;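 active = mean activation across triplicate tests above the threshold derived from the earlier primary screen, cut at about 5.5% in these data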
hgDAF12 ag – confirmation of H. glycines DAF-12 agonists; shares compounds with hgDAF12 agonist; HEK293 GAL4-hgDAF12 luciferase reporter, agonist mode; percent of butyrate response; activation, % at 6.8 µM; actives 80% (n = 3,300); AID 743050;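 active = mean activation over triplicate wells above the hit cutoff derived from the earlier primary screen, cut at about 11% in these data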
LXR ag 2 – activates human LXR-beta, counter-screen for DAF-12 agonists; shares compounds with hgDAF12 agonist; AID 743051; activation, % at 6.8 µM; HEK293 Gal4-LXR luciferase reporter, 24 h; 3,300 tested, under 10 active;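 active = mean activation of the triplicate above a set limit carried over from the primary screen, none filed active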
Hits are given with their value; - = inactive; ? = inconclusive; . = not tested or not shown. Rows were chosen to be rich in hits. Some 4.1% of all compounds tested hit in one or more screens of this group.

SMILES | ssDAF12 agonist | hgDAF12 agonist | DAX1 inh-1 | DAX1 inh-2 | PolyA inhibitor | hcDAF12 agonist | DAX1 inh confirm | SF1 AF2mut Luc | hgDAF12 ag | LXR ag 2 | others
CC(=O)Nc1ccc(S(=O)(=O)NCC2CCC(C(=O)N3CC(C)CC(C)C3)CC2)cc1 (centres undefined) | - | - | - | - | - | - | . | . | . | .
O=C(NN=C(c1ccccc1)c1ccccn1)c1ccccc1 | - | - | - | - | . | - | . | . | . | .
CCOC(=O)c1sc(=NC(=O)c2ccccc2)n(C)c1C | 2.2 | 13 | - | 4.6 | - | 16 | 15 | 9.6 | 18 | - | LXRb hcDAF ctr=-;hcDAF12 conf=14
O=C(O)c1ccc(N/N=C/c2ccc(-c3ccccc3Cl)o2)cc1 | 1.3 | 24 | - | 9.2 | - | 9.8 | 26 | 11 | 12 | - | LXRb hcDAF ctr=-;hcDAF12 conf=12
O=C(/C=C/c1ccccc1)Nc1ccc2c(c1)OCCO2 | - | 18 | - | 7.4 | - | - | 14 | 6.5 | 23 | -
Cc1ccc2nc(-c3ccc4c(c3)OCCO4)cn2c1 | - | - | - | - | - | - | . | . | . | .
COc1cc2c(cc1OC)C(=Cc1ccc(N(C)C)cc1)C=C2 | - | - | - | - | . | - | . | . | . | .
COc1ccc(CC(=O)N(Cc2ccccc2)c2ccccc2C(=O)Nc2cc(OC)ccc2OC)cc1 | - | - | . | - | . | - | . | . | . | .
CCn1c(/N=C/c2ccccc2O)nc2ccccc21 | - | - | - | - | ? | - | . | . | . | .
Cc1csc(SCc2nnc(-c3ccccc3Br)o2)n1 | - | 16 | - | 6.5 | - | - | 14 | 8.2 | 17 | -
CCCC(=O)N1CCCC(c2cc(C(=O)Nc3ccc4c(c3)OCO4)no2)C1 (centres undefined) | - | 18.0 | . | 4.7 | . | - | 4.4 | - | 12.7 | -
C#CCOCCOCCOCCNc1nc(N2CCN(C(=O)[C@H](CCC(=O)O)n3cc(C(N)CO)nn3)CC2)nc(N2CCN(C(=O)[C@H](CCC(=O)O)n3cc(C(N)CC(C)C)nn3)CC2)n1 (some centres undefined) | . | . | . | . | - | . | . | . | . | .
CC(/C=C/c1ccco1)=N/NC(=O)OC(C)(C)C | - | - | - | - | - | - | . | . | . | .
O=C(Nc1ccc2c(c1)OCO2)c1cc(Cl)ccn1 | - | 15.7 | - | 6.5 | . | - | 11.7 | 5.3 | 17.0 | -
CCOCCCN(C(=O)c1snc(C(N)=O)c1N)C(C(=O)NCCC(C)C)c1ccc(Cl)cc1 (centres undefined) | - | - | - | - | - | - | . | . | . | .
CCc1ccc(NC(=O)CCc2c(C)nn(-c3ccc(N4CCCCC4)nn3)c2C)cc1 | - | - | - | - | - | - | . | . | . | .
Cc1ccc(N/C=C/C(=O)c2cccs2)cc1C | 2.6 | 30.0 | . | 6.7 | - | 20.8 | 18.3 | 6.0 | 18.0 | - | LXRb hcDAF ctr=-;hcDAF12 conf=25.3
Cc1ccc(S(=O)(=O)N(C)C)cc1NC(=O)c1cc(S(=O)(=O)N2CCCCC2)ccc1N1CCOCC1 | - | - | - | - | . | - | . | . | . | .
OC1c2cc(Cl)cc(Cl)c2N=C2CCCN21 (centres undefined) | - | - | . | - | . | - | . | . | . | .
CC(=O)Oc1ccc(/C=N/NC(=S)Nc2ccccc2)cc1 | - | 17 | - | 5.0 | - | - | 15 | 8.4 | 16 | -
Cc1ccc(C(C#N)=Cc2ccc3c(c2)OCO3)cc1 | - | 18 | - | 6.8 | . | - | 11 | 5.0 | 21 | -
CCOc1ccc(/C=N/NC(=O)Nc2ccccc2)cc1 | - | 19 | - | 6.6 | - | - | 9.2 | 5.2 | 20 | -
CC(=O)c1ccc(NC(=O)NC2CCCCCCC2)cc1 | - | 14.2 | - | 11.9 | . | - | 12.8 | 7.4 | 15.9 | -
Nc1nonc1-n1nnc(C(=O)N/N=C/c2ccccc2)c1CN1CCc2ccccc21 | - | - | - | - | - | - | . | . | . | .
CCOc1ccc2nc(NC(=O)c3ccccn3)sc2c1 | - | - | - | - | - | - | . | . | . | .
SMILES | ssDAF12 agonist | hgDAF12 agonist | DAX1 inh-1 | DAX1 inh-2 | PolyA inhibitor | hcDAF12 agonist | DAX1 inh confirm | SF1 AF2mut Luc | hgDAF12 ag | LXR ag 2 | others
Cc1cccc2cc(/C=N/Nc3ccc(C(=O)O)cc3)c(Cl)nc12 | - | 19 | - | 8.9 | - | 6.0 | 37 | 15 | 25 | -
Cc1oc2cc3oc(=O)c(CCC(=O)NCCCN4CCCC4=O)c(C)c3cc2c1C | - | - | - | - | - | - | . | . | . | .
COc1ccc(CNc2ccc3c(c2)nc(C)n3C)cc1 | - | - | - | - | - | - | . | . | . | .
O=C(O)c1ccc(N/N=C/C=C/c2ccccc2)cc1 | - | 15 | - | 6.3 | - | - | 11 | 5.8 | 15 | -
Cc1nc2ccc(-c3nc4ccccc4o3)cc2[nH]1 | - | 20 | - | 5.2 | - | - | 15 | 8.8 | 22 | -
O=c1c(-c2ccc(Cl)cc2)[n+]([O-])c2ccccc2n1O | - | - | - | - | - | - | . | . | . | .
Cc1cnc(NC(=O)c2cc3ccccc3o2)s1 | 1.9 | 19 | 6.4 | 7.3 | - | 10 | 17 | 8.9 | 15 | - | LXRb hcDAF ctr=-;hcDAF12 conf=14
O=C(CN1CCN(C(=O)c2ccc(-c3nc4ccccc4s3)o2)CC1)Nc1ccccc1Cl | - | - | - | - | . | - | . | . | . | .
COc1ccc(C(=O)c2oc3ccc(OC)cc3c2N)cc1 | - | 21 | - | 6.1 | - | - | 12 | 5.8 | 15 | -
Fc1ccccc1SCc1nnc(-c2ccccc2Br)o1 | - | 14 | - | 6.5 | - | - | 16 | 7.3 | 20 | -
C=CC[C@H]1c2ccccc2[C@H]2N3N=Cc4ccccc4[C@H]3[C@H](CCCC)C(=O)N2N1C(=O)NCc1ccccc1 | - | - | . | - | . | - | . | . | . | .
Cc1cc(C(=O)CN2C(=O)NC3(CCCCC3C)C2=O)c(C)n1Cc1cccs1 (centres undefined) | - | 15.3 | - | 5.0 | - | - | 9.6 | 5.5 | 10.4 | -
Cc1cccc(C2=NN(c3ccc(Br)cc3)[C@@H](C(=O)N3CCOC3=O)[C@@H]2c2ccccc2)c1 | . | . | - | . | . | . | . | . | . | .
